Results as given in paper PMC4336329 (PLoS ONE, 2015).
Screen size: about 310,000 compounds; about 14,000 (4.5%) showed an effect of 50% or more. Effects have a minus sign here. This excerpt belongs to a sample that is enriched for strong results.

The compounds below were run against human ether-à-go-go-related gene (hERG) potassium channel (human, UniProt Q12809) (assay: primary screen, population patch clamp on CHO cells stably expressing hERG; higher = less effect of the substance).
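Also: peak tail current of the secondary pulse compared with the same well before compound.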

Sequence of human ether-à-go-go-related gene (hERG) potassium channel (Q12809 whole entry, looked up): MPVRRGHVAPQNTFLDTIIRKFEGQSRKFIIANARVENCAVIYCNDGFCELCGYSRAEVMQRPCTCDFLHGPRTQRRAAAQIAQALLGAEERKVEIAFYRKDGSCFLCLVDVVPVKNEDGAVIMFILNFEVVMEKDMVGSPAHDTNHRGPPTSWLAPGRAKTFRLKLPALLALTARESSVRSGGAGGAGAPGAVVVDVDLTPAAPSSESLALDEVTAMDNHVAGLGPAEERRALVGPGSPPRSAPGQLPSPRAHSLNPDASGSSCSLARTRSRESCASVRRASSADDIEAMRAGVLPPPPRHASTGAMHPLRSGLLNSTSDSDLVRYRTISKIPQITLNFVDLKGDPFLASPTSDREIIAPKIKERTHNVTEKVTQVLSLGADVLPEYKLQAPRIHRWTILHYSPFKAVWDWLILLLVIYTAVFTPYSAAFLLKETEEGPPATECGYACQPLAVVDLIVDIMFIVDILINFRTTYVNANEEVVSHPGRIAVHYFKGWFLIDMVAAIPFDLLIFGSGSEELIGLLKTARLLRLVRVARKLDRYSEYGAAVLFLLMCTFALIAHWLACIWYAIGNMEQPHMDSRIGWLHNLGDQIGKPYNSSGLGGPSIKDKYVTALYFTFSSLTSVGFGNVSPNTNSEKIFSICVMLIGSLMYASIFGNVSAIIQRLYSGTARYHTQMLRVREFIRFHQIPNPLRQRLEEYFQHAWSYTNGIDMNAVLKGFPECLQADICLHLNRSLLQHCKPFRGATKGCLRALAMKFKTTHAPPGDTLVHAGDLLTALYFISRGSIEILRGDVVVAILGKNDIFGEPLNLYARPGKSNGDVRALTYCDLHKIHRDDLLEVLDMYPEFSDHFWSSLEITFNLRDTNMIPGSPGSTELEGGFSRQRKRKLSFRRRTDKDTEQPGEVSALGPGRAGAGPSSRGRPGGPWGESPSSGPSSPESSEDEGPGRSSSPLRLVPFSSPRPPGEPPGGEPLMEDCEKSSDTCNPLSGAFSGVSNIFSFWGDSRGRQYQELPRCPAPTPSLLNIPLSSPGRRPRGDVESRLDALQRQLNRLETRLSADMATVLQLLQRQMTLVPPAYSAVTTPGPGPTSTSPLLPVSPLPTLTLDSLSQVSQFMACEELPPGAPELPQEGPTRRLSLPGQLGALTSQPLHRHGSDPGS

SMILES	hERG current change (%, negative = inhibition) at 10uM [%]
COC(=O)CC(=O)Cc1nc(N)nc(Nc2ccc(C)c(C)c2)n1	-9.22
O=C(Nc1ccc([N+](=O)[O-])cc1)c1nc[nH]c1C(=O)NC1CCCCC1	16.2
Cc1ccc2c(c1)C(c1ccccc1)N(C(=O)c1c(F)cccc1Cl)CC(=O)N2 (stereo not shown)	-22.3
Cc1ccc(N)cc1CN1CCCC1=O	2.15
Cc1ccc(C(=O)NCCCN2CCOCC2)c(Cl)c1	13
Cc1ccc2c(c1)c1c3n2CCN=C3CCC1.Cl	-76.3
COc1ccc2c(CC(=O)OCC(=O)NC(N)=O)coc2c1	0.524
O=C(Nc1cccc(-c2nnc(-c3ccccc3)o2)c1)C1CC1	-19.3
O=[N+]([O-])c1ccc(Nc2ccc(Cl)cc2)nc1	21.7
O=C(C[n+]1ccccc1)c1ccc(-c2ccccc2)cc1.[Br-]	-21.4
O=C(NCC(c1ccco1)N1CCCC1)c1ccccc1Sc1ccc(C(F)(F)F)cc1[N+](=O)[O-] (stereo not shown)	-55.4
O=C(COC(=O)/C=C/c1ccc(Br)o1)NC1CCCCC1	11
O=C1Nc2cc(C(=O)NCCN3CCCCCC3)ccc2S/C1=C\c1ccccc1	-43.9
CCOc1ccc(NC(=O)c2ccccc2CO)cc1	16.2
COc1ccc(S(=O)(=O)NNC(=O)c2csc(-n3nc(C)cc3C(F)(F)F)n2)cc1	19.9
COc1ccc(C(=O)N2CCC(CCC(=O)Nc3cccc(C)c3)CC2)cc1	-68.3
CCOC(=O)c1cc(-c2ccc(OC)cc2)n(CCC(=O)NC2CCN(Cc3ccccc3)CC2)c1C	-65.7
COc1ccccc1N1CCN(C(CNS(=O)(=O)c2cc(F)ccc2F)c2cccnc2)CC1 (stereo not shown)	-35
CC(=C/c1ccco1)/C=N/NC(=O)Cc1cccn1C	-6.63
COc1ccc(C(CNC(=O)COc2ccccc2C)N2CCCCC2)cc1 (stereo not shown)	-20.7

SMILES	hERG current change (%, negative = inhibition) at 10uM [%]
COc1ccccc1Nc1nc(N)nc(CSc2ncccn2)n1	-24.2
CCN1CCN(C(c2cccs2)C(C)NC(=S)Nc2cccc(C)c2C)CC1 (stereo not shown)	-72.9
CCN(CC(=O)NCc1ccc(Cl)cc1)C(=O)/C=C/c1cccs1	-49.1
CC(=O)Nc1ccc(C)cc1	12.2
O=C(NCCN1CCOCC1)c1ccc(Cl)c(S(=O)(=O)N2CCCC2)c1	-0.109
Cc1ccc(NC(=O)/C(=C/c2cccc([N+](=O)[O-])c2)NC(=O)C2CCCCC2)c(C)c1	-18.7
Cc1ccc(NC(=O)/C(=C\c2ccc([N+](=O)[O-])cc2)NC(=O)c2ccccc2)cc1	-38.6
O=C(Nc1ccc(Br)cc1)C1CCCN(C2=NS(=O)(=O)c3ccccc32)C1 (stereo not shown)	-29.1
COc1ccc(N(CC(=O)NCc2ccc3c(c2)OCO3)C(=O)c2csnn2)cc1	-13.6
Cc1c(NC(=O)c2cc3nc(-c4ccc(Br)cc4)cc(C(F)(F)F)n3n2)c(=O)n(-c2ccccc2)n1C	-33.9
C=C(C)COc1ccc(-c2[nH]ncc2-c2ccc(OC)c(OC)c2)c(O)c1	-0.891
CSCC[C@H](NC(=O)OC(C)(C)C)c1nnc(SCC(=O)Nc2ccc(C)cc2C)o1	-50.1
COc1ccc(C2C(C(=O)OCC(=O)Nc3ccc(C)cc3)CCC(=O)N2c2ccc(OC)cc2)cc1 (stereo not shown)	-62.4
CC(C)c1ccc(Nc2nnc(SCC(=O)Nc3ncc(S(=O)(=O)c4ccc([N+](=O)[O-])cc4)s3)s2)cc1	13.8
C/C=C/c1ccc(OCCOc2cccc3cccnc23)c(OC)c1	20.3
COc1cccc(OC)c1C(=O)Nc1ccccc1C(=O)N1CCOCC1	5.4
Cc1cccn2c(=O)c3cc(C#N)c(=NC(=O)c4cccs4)n(CC(C)C)c3nc12	-11.5
COC(=O)C1=C(c2ccc(OC(F)(F)F)cc2)C[C@@H]2CC[C@H]1N2C(=O)NCC1CC1	-58.6
O=C(CN1CCN(S(=O)(=O)c2ccc(F)cc2)CC1)NC1CCCC1	-8.45
COc1ccc(C(=O)Nc2nc3ccccc3[nH]2)cc1S(=O)(=O)N1CCOCC1	-70.1
